Results reported in PubChem BioAssay (Tox21).
“And” between values parts separate entries of the source, which are not always exact repeats. Identical values can stand only once. Records with an inconclusive call do not appear. The source made the active and inactive calls. Calls follow the shape of the dose curve; as a rule, active = well fitted curve in the direction sought with a large enough effect in the repeat runs; inconclusive = weak or mixed curves; inactive = no such curve, though single readings can be large; an effect the other way counts as inactive or inconclusive.

Assay: qHTS RealTime-Glo MT Cell Viability Assay in HepG2 cells - 24 hour (AID 1224867)
Details: RealTime-Glo luminescence; series mostly up to 76.8 µM; activity change, negative = cytotoxicity: at the top concentration
Outline: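 Viability was tracked continuously by NanoLuc luminescence from prosubstrate reduced by living HepG2 cells, at successive time points over 40 h of compound exposure. Cells with reagent were preincubated 5 h at 37 °C before compound addition.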
% is scaled to controls: 0 for no effect and ±100 for the full control effect; potency is read from the fitted curve at half-maximal effect.
Also: nearly all actives have a fitted effect of over 50% in size.

Row | Compound | activity change, negative = cytotoxicity | Potency
1 | Nc1ccc2cc(S(=O)(=O)O)cc(O)c2c1N=Nc1ccccc1C(F)(F)F | -4.91% (inactive) | –
2 | Cc1onc(-c2ccccc2Cl)c1C(=O)N[C@@H]1C(=O)N2[C@@H]1SC(C)(C)[C@@H]2C(=O)O | -0.104% [at 35.3 µM] (inactive) | –
3 | CCCCCCCCCCCCc1ccc(O)cc1 | – | 49 µM (active)
4 | O=C(Oc1cccc2cccnc12)c1ccccc1 | -39.2% [at 35.3 µM] (inactive) | –

Assay: qHTS RealTime-Glo MT Cell Viability Assay in HEK293 cells - 32 hour (AID 1224868); as to activity change, negative = cytotoxic: top concentration of the series differs between compounds
Details: RealTime-Glo luminescence; series mostly up to 76.8 µM; activity change, negative = cytotoxic: at the top concentration
Outline: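 Viability tracked continuously by luminescence as live cells reduce a prosubstrate for NanoLuc; HEK293 cells preincubated 5 h, compound-treated at 37 C, and read at 0, 8, 16, 24, 32 and 40 h.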

Row | Compound | Potency | activity change, negative = cytotoxic
5 | O=C(Nc1cccc(C(F)(F)F)c1)c1cc(Br)cc(Br)c1O | 4.36 µM (active) | –
6 | CNc1ccc(O)cc1 | 12.3 µM (active) | –
7 | Oc1ccc(Cl)cc1Sc1cc(Cl)ccc1O | 19.5 µM (active) and 23.9 µM (active) | –
8 | CCCCN1C(=O)[C@@H]([C@H](O)C2CCCCC2)NC(=O)C12CCN(Cc1ccc(Oc3ccc(C(=O)O)cc3)cc1)CC2 | – | -27.9% (inactive)
9 | Cc1[nH]cnc1C[C@H]1CCc2c(C)c3ccccc3n2C1=O | 23.9 µM (active) | –
10 | Oc1ccc(N=Nc2ccccc2)cc1 | 19.8 µM (active) | –
11 | CCOC(=O)c1nc(C(Cl)(Cl)Cl)n(-c2ccc(Cl)cc2Cl)n1 | – | -12.4% (inactive)
12 | O=C1c2c(O)ccc(Nc3ccc(CCO)cc3)c2C(=O)c2c([N+](=O)[O-])ccc(O)c21 | – | -24.2% (inactive)
13 | NC(=O)C1(N2CCCCC2)CCN(CCCN2c3ccccc3CCc3ccc(Cl)cc32)CC1 | 21.3 µM (active) | –
14 | CCCCc1oc2ccc(NS(C)(=O)=O)cc2c1C(=O)c1ccc(OCCCN(CCCC)CCCC)cc1 | 9.52 µM (active) | –
15 | Clc1ccccc1C(c1ccccc1)(c1ccccc1)n1ccnc1 | 21.9 µM (active) and 6.74 µM (active) | –
16 | CC(C)(C)CC(C)(C)c1ccc(O)c(Cc2ccc(Cl)cc2Cl)c1 | 21.3 µM (active) | –
17 | CC[C@@]1(O)C(=O)OCc2c1cc1n(c2=O)Cc2cc3c(CN(C)C)c(O)ccc3nc2-1 | 0.0674 µM (active) | –
18 | CCN(CC)CCCC(C)Nc1c2ccc(Cl)cc2nc2ccc(OC)cc12 (stereo unspecified) | 2.68 µM (active) | –
19 | COc1ccc(CN2CCN(C(c3ccc(F)cc3)c3ccc(F)cc3)CC2)c(OC)c1OC | 16.9 µM (active) | –
20 | NC(=NCCCCCCN=C(N)/N=C(\N)Nc1ccc(Cl)cc1)/N=C(\N)Nc1ccc(Cl)cc1 | 8.67 µM (active) [middle of 5 runs] | –
21 | OCCN(CCO)c1nc(N2CCCCC2)c2nc(N(CCO)CCO)nc(N3CCCCC3)c2n1 | 26.8 µM (active) | –
22 | CC(C)(C)C1CCC(CC2=C(O)c3ccccc3C(=O)C2=O)CC1 (stereo unspecified) | – | 1.72% [at 35.3 µM] (inactive)
23 | C/C=C1/C(=O)C[C@H]2[C@@H]3CCC4=CC(=O)CC[C@]4(C)[C@H]3CC[C@]12C | 48.8 µM (active) | –
24 | ON=C1CCCC1 | 25.4 µM (active) | –
25 | C[C@@H](NCCCc1cccc(C(F)(F)F)c1)c1cccc2ccccc12 | 23.9 µM (active) | –
26 | Nc1ccc2cc(S(=O)(=O)O)cc(O)c2c1N=Nc1ccccc1C(F)(F)F | – | 6.75% (inactive)
27 | CCN(CCC#N)c1ccc(N=Nc2c(Cl)cc([N+](=O)[O-])cc2Cl)cc1 | – | -9.54% (inactive)
28 | CCCCCCCCCCCCc1ccc(O)cc1 | 43.6 µM (active) | –
29 | O=C(Oc1cccc2cccnc12)c1ccccc1 | – | -29.4% [at 35.3 µM] (inactive)

Assay: A CellTox Green Cytotoxicity Assay to monitor cytotoxicity in HEK293 cells - 0 hour (AID 1224869)
Details: CellTox Green fluorescence; series mostly up to 76.8 µM; cytotoxicity: at the top concentration
Outline: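 Cells (HEK293, 600/well) and dye reagent are dispensed together. After 5 h at 37 C, 23 nL compound is pinned in. Plates stay at 37 C for 40 h with fluorescence read at 0h, 8h, 16h, 24h, 32h and 40h.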

Row | Compound | cytotoxicity | Potency
30 | C[n+]1ccn(Cc2ccccc2)c1 | 0.359% (inactive) | –
31 | CC(C)n1nc(-c2cc3cc(O)ccc3[nH]2)c2c(N)ncnc21 | -1.47% [at 35.3 µM] (inactive) | –
32 | O=C(Nc1cccc(C(F)(F)F)c1)c1cc(Br)cc(Br)c1O | 0.785% (inactive) | –
33 | CCCCCCCCCCCCCCCC[N+](C)(C)CCN(Cc1ccc(OC)cc1)c1ncccn1 | 0.576% [at 35.3 µM] (inactive) | –
34 | CNc1ccc(O)cc1 | -15.3% (inactive) | –
35 | Oc1ccc(Cl)cc1Sc1cc(Cl)ccc1O | – | inactive
36 | CCCCN1C(=O)[C@@H]([C@H](O)C2CCCCC2)NC(=O)C12CCN(Cc1ccc(Oc3ccc(C(=O)O)cc3)cc1)CC2 | -6.05% (inactive) | –
37 | Cc1[nH]cnc1C[C@H]1CCc2c(C)c3ccccc3n2C1=O | -0.564% (inactive) | –
38 | COc1cc(-c2nc(NC(=O)c3cc4cc(C)cc(C)c4n3CC(=O)O)sc2CCC2CCCCC2)c(OC)cc1Cl | 10.5% (inactive) | –
39 | Oc1ccc(N=Nc2ccccc2)cc1 | 1.18% (inactive) | –
40 | CCCC(=O)OC[C@@H](OC(=O)CCC)[C@@H](OC(=O)CCC)[C@H](Cn1c2nc(=O)[nH]c(=O)c-2nc2cc(C)c(C)cc21)OC(=O)CCC | – | 19 µM (active)
41 | Cc1cc(=O)oc2cc(N(C)C)ccc12 | 0.0243% (inactive) | –
42 | CCOC(=O)c1nc(C(Cl)(Cl)Cl)n(-c2ccc(Cl)cc2Cl)n1 | -3.8% (inactive) | –
43 | O=C1c2c(O)ccc(Nc3ccc(CCO)cc3)c2C(=O)c2c([N+](=O)[O-])ccc(O)c21 | -7.59% (inactive) | –
44 | NC(=O)C1(N2CCCCC2)CCN(CCCN2c3ccccc3CCc3ccc(Cl)cc32)CC1 | 0.376% [at 35.3 µM] (inactive) | –
45 | CCCCc1oc2ccc(NS(C)(=O)=O)cc2c1C(=O)c1ccc(OCCCN(CCCC)CCCC)cc1 | -1.69% [at 35.3 µM] (inactive) | –
46 | Clc1ccccc1C(c1ccccc1)(c1ccccc1)n1ccnc1 | – | inactive
47 | CC(C)(C)CC(C)(C)c1ccc(O)c(Cc2ccc(Cl)cc2Cl)c1 | -0.716% [at 35.3 µM] (inactive) | –
48 | OCCN1CCN(CC/C=C2/c3ccccc3Sc3ccc(C(F)(F)F)cc32)CC1 | 7.11% [at 35.3 µM] (inactive) | –

Row | Compound | cytotoxicity | Potency
49 | CC[C@@]1(O)C(=O)OCc2c1cc1n(c2=O)Cc2cc3c(CN(C)C)c(O)ccc3nc2-1 | – | 23.9 µM (active)
50 | CCN(CC)CCCC(C)Nc1c2ccc(Cl)cc2nc2ccc(OC)cc12 (stereo unspecified) | 18.4% [at 35.3 µM] (inactive) | –
51 | COc1ccc(CN2CCN(C(c3ccc(F)cc3)c3ccc(F)cc3)CC2)c(OC)c1OC | -1.24% [at 35.3 µM] (inactive) | –
52 | NC(=NCCCCCCN=C(N)/N=C(\N)Nc1ccc(Cl)cc1)/N=C(\N)Nc1ccc(Cl)cc1 | – | inactive
53 | Nc1ccccc1O | 1.48% (inactive) | –
54 | Nc1ccc2c3c(cccc13)-c1ccccc1-2 | – | 22.1 µM (active)
55 | OCCN(CCO)c1nc(N2CCCCC2)c2nc(N(CCO)CCO)nc(N3CCCCC3)c2n1 | – | 21.3 µM (active)
56 | CC(C)(C)C1CCC(CC2=C(O)c3ccccc3C(=O)C2=O)CC1 (stereo unspecified) | -7.13% [at 35.3 µM] (inactive) | –
57 | C/C=C1/C(=O)C[C@H]2[C@@H]3CCC4=CC(=O)CC[C@]4(C)[C@H]3CC[C@]12C | -1.91% (inactive) | –
58 | CN1CCC(Nc2ncc3ncnc(Nc4ccc(F)c(Cl)c4)c3n2)CC1 | -2.4% [at 35.3 µM] (inactive) | –
59 | ON=C1CCCC1 | 0.214% (inactive) | –
60 | C[C@@H](NCCCc1cccc(C(F)(F)F)c1)c1cccc2ccccc12 | 9.19% [at 35.3 µM] (inactive) | –
61 | Nc1ccc2cc(S(=O)(=O)O)cc(O)c2c1N=Nc1ccccc1C(F)(F)F | -15.7% (inactive) | –
62 | Cc1onc(-c2ccccc2Cl)c1C(=O)N[C@@H]1C(=O)N2[C@@H]1SC(C)(C)[C@@H]2C(=O)O | 2.35% [at 35.3 µM] (inactive) | –
63 | CS(=O)(=O)CCNCc1ccc(-c2ccc3ncnc(Nc4ccc(OCc5cccc(F)c5)c(Cl)c4)c3c2)o1 | 1.43% [at 35.3 µM] (inactive) | –
64 | CCN(CCC#N)c1ccc(N=Nc2c(Cl)cc([N+](=O)[O-])cc2Cl)cc1 | 0.837% (inactive) | –
65 | CCCCCCCCCCCCc1ccc(O)cc1 | -0.461% (inactive) | –
66 | O=C(Oc1cccc2cccnc12)c1ccccc1 | -1.68% [at 35.3 µM] (inactive) | –
